According to PubChem BioAssay (NCI):
The panel holds about 83,000 compounds, 20% with a hit somewhere; the sample as a whole holds those more often.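 The test compound was applied at a single concentration to cells in 96-well plates for 48 hours, and percent growth was recorded.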 Active and inactive are the calls of the source. The calls were made as follows: active = growth percent below 10; inactive = the rest.

Assays:
Assay in all cases: NCI-60 one-dose screen, 48 h (100 = growth as untreated, 0 = no growth, -100 = all killed)
Conditions in all cases: 10 µM unless noted
NCI-H23 lung = test system: NCI-H23 lung
NCI-H226 lung = test system: NCI-H226 lung
NCI-H322M lung = test system: NCI-H322M lung
HOP-62 NSCLC = test system: HOP-62 NSCLC
NCI-H460 lung = test system: NCI-H460 lung
HOP-92 NSCLC = test system: HOP-92 NSCLC
NCI-H522 lung = test system: NCI-H522 lung
A549/ATCC NSCLC = test system: A549/ATCC NSCLC
786-0 renal = test system: 786-0 renal
COLO 205 colon = test system: COLO 205 colon
DU-145 prostate = test system: DU-145 prostate
K-562 leukemia = test system: K-562 leukemia
MALME-3M melanoma = test system: MALME-3M melanoma
MDA-MB-231 breast = test system: MDA-MB-231 breast
RXF 393 renal = test system: RXF 393 renal
SF-268 CNS = test system: SF-268 CNS
SF-295 CNS = test system: SF-295 CNS
SF-539 CNS = test system: SF-539 CNS
UACC-257 melanoma = test system: UACC-257 melanoma
M14 melanoma = test system: M14 melanoma

Measured: growth

CC(=O)OC1Oc2cc(C)c(C)cc2-c2oc(=O)c(-c3cc4ccc(N(C)C)cc4oc3=O)cc21 (stereo not given)
inactive: NCI-H23 lung 46.9% | NCI-H226 lung 59.2% | NCI-H322M lung 78.9% | HOP-62 NSCLC 82% | NCI-H460 lung 65.4% | HOP-92 NSCLC 77.8% | NCI-H522 lung 60.5% | A549/ATCC NSCLC 70.5% | 786-0 renal 74.1% | COLO 205 colon 96.4% | DU-145 prostate 85.8% | K-562 leukemia 11.4% | MALME-3M melanoma 68.1% | MDA-MB-231 breast 75.8% | RXF 393 renal 45.9% | SF-268 CNS 84.8% | SF-295 CNS 54.9% | SF-539 CNS 81.4% | UACC-257 melanoma 73.4% | M14 melanoma 86.7%

Cc1cc(N/N=C/c2nc(-c3ccc(Cl)cc3)oc2C)c2cc(Br)ccc2n1
inactive: NCI-H23 lung 96.4% | NCI-H226 lung 92.9% | NCI-H322M lung 72.5% | HOP-62 NSCLC 100% | HOP-92 NSCLC 69.6% | A549/ATCC NSCLC 17.1% | 786-0 renal 24.6% | COLO 205 colon 91.6% | DU-145 prostate 31.9% | MDA-MB-231 breast 70.4% | RXF 393 renal 98.6% | SF-268 CNS 68.5% | SF-295 CNS 105% | SF-539 CNS 87.3% | UACC-257 melanoma 101% | M14 melanoma 40.6%
active: NCI-H460 lung -47.4% | NCI-H522 lung -1.02% | K-562 leukemia 0% | MALME-3M melanoma 7.27%

CSc1[nH]c2ncnc(N)c2c1C#N
inactive: NCI-H23 lung 91.4% | NCI-H226 lung 73.6% | NCI-H322M lung 82.9% | HOP-62 NSCLC 94.9% | NCI-H460 lung 99.6% | HOP-92 NSCLC 118% | NCI-H522 lung 82.6% | A549/ATCC NSCLC 101% | 786-0 renal 99.7% | COLO 205 colon 117% | DU-145 prostate 101% | K-562 leukemia 84.6% | MALME-3M melanoma 107% | MDA-MB-231 breast 98.8% | RXF 393 renal 151% | SF-268 CNS 113% | SF-295 CNS 105% | SF-539 CNS 96.3% | UACC-257 melanoma 124% | M14 melanoma 95.1%

CCN(CC)CC(O)c1cc(-c2ccc(Cl)cc2)nc2c(C)c(Cl)ccc12 (stereo not given)
active: NCI-H23 lung -89.3% | NCI-H226 lung -15.8% | NCI-H322M lung -82.5% | HOP-62 NSCLC -100% | NCI-H460 lung -86% | HOP-92 NSCLC -46.8% | NCI-H522 lung -76% | A549/ATCC NSCLC -85.8% | 786-0 renal -95.9% | COLO 205 colon -100% | DU-145 prostate -71.1% | K-562 leukemia -75.3% | MALME-3M melanoma -64% | MDA-MB-231 breast -82.2% | RXF 393 renal -86.4% | SF-268 CNS -29.5% | SF-295 CNS -76.8% | SF-539 CNS -98.6% | UACC-257 melanoma -80.8% | M14 melanoma -98.5%

C/C(Cc1ccc(Cl)cc1)=C(\c1ccc(OCCN2CCCCCC2)cc1)c1ccc(OC(=O)C2CCCCC2)cc1
active: COLO 205 colon -21.8%
inactive: NCI-H23 lung 74.8% | NCI-H226 lung 79.2% | NCI-H322M lung 70.5% | HOP-62 NSCLC 81.5% | NCI-H460 lung 34.7% | HOP-92 NSCLC 29.1% | NCI-H522 lung 64.8% | A549/ATCC NSCLC 66.5% | 786-0 renal 70% | DU-145 prostate 70.4% | K-562 leukemia 11.4% | MALME-3M melanoma 85.7% | MDA-MB-231 breast 85.4% | RXF 393 renal 56.2% | SF-268 CNS 57% | SF-295 CNS 89.8% | SF-539 CNS 74.2% | UACC-257 melanoma 91% | M14 melanoma 12.7%

COc1ccc(-n2c(C)nc3c(c(C)nn3-c3ccccc3)c2=O)cc1
inactive: NCI-H23 lung 18.4% | NCI-H226 lung 51.3% | NCI-H322M lung 49.9% | HOP-62 NSCLC 34.4% | HOP-92 NSCLC 27.6% | A549/ATCC NSCLC 16.3% | 786-0 renal 27.4% | MALME-3M melanoma 63.7% | MDA-MB-231 breast 31.9% | RXF 393 renal 19.7% | SF-268 CNS 30.3% | UACC-257 melanoma 60% | M14 melanoma 10.4%
active: NCI-H460 lung 3.74% | NCI-H522 lung -14% | COLO 205 colon -45.6% | DU-145 prostate 0.999% | K-562 leukemia 8.9% | SF-295 CNS 3.34% | SF-539 CNS -1.28%

O=C1CCc2c(sc3[nH]c(=S)n(Cc4ccccc4)c(=O)c23)C1
inactive: NCI-H226 lung 51.2% | NCI-H322M lung 30.1% | HOP-62 NSCLC 10.2% | A549/ATCC NSCLC 13.9% | 786-0 renal 30.9% | COLO 205 colon 32.3% | DU-145 prostate 64.1% | K-562 leukemia 11.5% | MALME-3M melanoma 69% | MDA-MB-231 breast 16.5% | RXF 393 renal 20.8% | SF-268 CNS 19.4% | UACC-257 melanoma 29.1% | M14 melanoma 18.9%
active: NCI-H23 lung 0.541% | NCI-H460 lung 3.94% | HOP-92 NSCLC -19.5% | NCI-H522 lung 2.03% | SF-295 CNS -13.9% | SF-539 CNS -12.6%

C=C1C(=O)O[C@H]2[C@H]1CC/C(Cn1cc(Cc3c[nH]c4ccccc34)nn1)=C\CC[C@@]1(C)O[C@@H]21
active: HOP-92 NSCLC -8.55% | NCI-H522 lung -79.2% | 786-0 renal -9.3% | COLO 205 colon -68.1% | K-562 leukemia -12.9% | MALME-3M melanoma -40.6% | MDA-MB-231 breast 1.06% | RXF 393 renal -33.3% | SF-539 CNS -55.4%
inactive: NCI-H23 lung 37.1% | NCI-H226 lung 79.7% | NCI-H322M lung 85.1% | HOP-62 NSCLC 76.7% | NCI-H460 lung 79.7% | A549/ATCC NSCLC 57.9% | DU-145 prostate 20% | SF-268 CNS 35.1% | SF-295 CNS 79.3% | UACC-257 melanoma 43.8% | M14 melanoma 10.2%

CCCCCCCCCCCCCCCCCCNC(=O)[C@H]1CSC(c2ccc(F)c(OC)c2)N1 (stereo not given in full)
inactive: COLO 205 colon 20.1% | DU-145 prostate 26.5% | SF-295 CNS 30.8%
active: NCI-H23 lung 5.24% | NCI-H226 lung -69% | NCI-H322M lung -22.2% | HOP-62 NSCLC -97.6% | NCI-H460 lung -77.7% | HOP-92 NSCLC -5.83% | NCI-H522 lung 7.12% | A549/ATCC NSCLC -12.9% | 786-0 renal -10.6% | K-562 leukemia -56.3% | MALME-3M melanoma -91.2% | MDA-MB-231 breast -83.4% | RXF 393 renal -93.6% | SF-268 CNS -69.9% | SF-539 CNS -61.9% | UACC-257 melanoma -61.7% | M14 melanoma -90.8%

O=C(Nc1nc(-c2ccccc2)cc(-c2ccc(Cl)cc2)n1)c1ccncc1
inactive: NCI-H23 lung 90.2% | NCI-H226 lung 93.3% | NCI-H322M lung 95.6% | HOP-62 NSCLC 97.6% | NCI-H460 lung 98.7% | HOP-92 NSCLC 89.5% | NCI-H522 lung 86.8% | A549/ATCC NSCLC 90.5% | 786-0 renal 92.8% | COLO 205 colon 103% | DU-145 prostate 103% | K-562 leukemia 93.5% | MALME-3M melanoma 99.3% | MDA-MB-231 breast 94.8% | RXF 393 renal 85.7% | SF-268 CNS 94.5% | SF-295 CNS 100% | SF-539 CNS 102% | UACC-257 melanoma 104% | M14 melanoma 104%

Clc1nc(Cl)c2c3c(sc2n1)CCCC3
active: NCI-H226 lung 3.63% | NCI-H522 lung 7.65% | COLO 205 colon 5.1% | DU-145 prostate -55.3% | K-562 leukemia -33.2% | RXF 393 renal -19.4%
inactive: NCI-H23 lung 32.5% | NCI-H322M lung 90.2% | HOP-62 NSCLC 91.4% | NCI-H460 lung 109% | HOP-92 NSCLC 103% | A549/ATCC NSCLC 120% | 786-0 renal 96.1% | MALME-3M melanoma 45% | MDA-MB-231 breast 62.4% | SF-268 CNS 26.1% | SF-295 CNS 104% | SF-539 CNS 105% | UACC-257 melanoma 81.2% | M14 melanoma 21.1%

COc1ccc(S(=O)(=O)NCCCNc2cc(-c3c(-c4cccc(OC)c4)nc4sccn34)ccn2)cc1
inactive: NCI-H23 lung 59.8% | NCI-H226 lung 37.7% | NCI-H322M lung 67.6% | HOP-62 NSCLC 80.6% | NCI-H460 lung 44.2% | HOP-92 NSCLC 62.1% | NCI-H522 lung 52.7% | A549/ATCC NSCLC 42.9% | 786-0 renal 52.1% | COLO 205 colon 35.8% | DU-145 prostate 46.4% | K-562 leukemia 25.6% | MALME-3M melanoma 66.1% | MDA-MB-231 breast 46.8% | RXF 393 renal 56% | SF-268 CNS 44.9% | SF-295 CNS 40.5% | SF-539 CNS 61.9% | UACC-257 melanoma 53.3% | M14 melanoma 45%

C=CC[N+]1(CC)CCN=C1CCCCCCCCCCCCCCCCC (stereo not given)
inactive: NCI-H322M lung 27.8%
active: NCI-H23 lung -92.9% | NCI-H226 lung -50% | HOP-62 NSCLC -95% | NCI-H460 lung -100% | HOP-92 NSCLC -57.6% | NCI-H522 lung -85.2% | A549/ATCC NSCLC -92.9% | 786-0 renal -98.4% | COLO 205 colon -100% | DU-145 prostate -100% | K-562 leukemia -66.9% | MALME-3M melanoma -46.4% | MDA-MB-231 breast -89.7% | RXF 393 renal -90.3% | SF-268 CNS -83.4% | SF-295 CNS -31.4% | SF-539 CNS -98.2% | UACC-257 melanoma -91.3% | M14 melanoma -99.8%
